The first experiment concerns the target NAT9. Briefly: pooled miR-30 sensor sort-seq; sequence = guide strand. To be noted: shRNA.
Consider TAAGGCTTCTCTTCCACGTGGC, for which the sensor-assay potency score (higher = more potent) is 0.678.

In turn, TTGTCTGCATCTTCCTGCCAGC had a sensor-assay potency score (higher = more potent) of -1.08.

For the sequence TGAAGTTTCTGGAACATCCGGA, the sensor-assay potency score (higher = more potent) amounted to 0.756.

Sequence TCTGATTTCATCCACTCGTGGT gave a sensor-assay potency score (higher = more potent) of -0.312.

With TGAAGGTACACTTGTCTGCATC, the sensor-assay potency score (higher = more potent) is -1.11.

The sequence ATCCACTCGTGGTACCTGCTGG came in with a sensor-assay potency score (higher = more potent) of -0.384.

TTCATCCACTCGTGGTACCTGC registered a sensor-assay potency score (higher = more potent) of -1.04.

TTGTTCACATGCAGTCTGCTGT returned a sensor-assay potency score (higher = more potent) of -0.324.

TCAAACGCTGCAGCTCCTCTGA displayed a sensor-assay potency score (higher = more potent) of -0.784.

For TAGATCTGTGAGGAAGAGGTTC, the sensor-assay potency score (higher = more potent) was -0.334.

Regarding ACACTTGTCTGCATCTTCCTGC, the sensor-assay potency score (higher = more potent) is 0.498.

On to TACACTTGTCTGCATCTTCCTG, for which the sensor-assay potency score (higher = more potent) is -0.99.

The target of another experiment is NBPF1. The description is as above. To be noted: shRNA.
With TTGGTCTTCTTCCTCTTCCTGG, the sensor-assay potency score (higher = more potent) is -0.175.

The sequence TAAAATGTTCGTCTCTGCCTTC came in with a sensor-assay potency score (higher = more potent) of -0.476.

As for TTTTCTTCGTTGATCTTCTTCC, the sensor-assay potency score (higher = more potent) is -0.0891.

TTCGTCTCTGCCTTCTCGCTGG: the sensor-assay potency score (higher = more potent) worked out at 0.0322.

As for TTGATTTCTAAAATGTTCGTCT, the sensor-assay potency score (higher = more potent) came to 0.0571.

With TCTTCGTTGATCTTCTTCCCCT, the sensor-assay potency score (higher = more potent) is -0.277.

As for TTTATGAGGTCTTCGCACTCTT, the sensor-assay potency score (higher = more potent) is 0.0563.

Sequence TTCGTTGATCTTCTTCCCCTTC yielded a sensor-assay potency score (higher = more potent) of -0.152.

Turning to TTATGAGGTCTTCGCACTCTTC, the sensor-assay potency score (higher = more potent) is -1.54.
Further: reference of the scale not given here.
